Most compounds without a hit are left out; they make up all but 0.97% or so of the library.
RecA intein inh: blocks M. tuberculosis RecA intein splicing | P9WHJ3 | cell-free RecA intein splicing, fluorescence | inhibition, % (concentration not given with the values) | 0.75% of 290,000 active | AID 2221; in the data active = inhibition above about 30%;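 also: 0% = vehicle wells and 100% = reference inhibitor control wells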
Mtb bLac sens: beta-lactam sensitization of Mtb H37Rv; 0.27% of 330,000 active; inhibition, % at 25 µM; M. tuberculosis H37Rv growth with meropenem, percent inhibition;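 also: growth measured after seven days incubation then overnight dye step; 0% = bacteria only wells and 100% = bacteria with antibiotic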
Mtb UGM inh: Mtb UDP-galactopyranose mutase inhibition; P9WIQ1; purified UGM, fluorescence polarization probe displacement; inhibition, % at 10 µM; 0.06% of 320,000 active; AID 504406; in the data active = inhibition above about 10%, passing the limit was not always enough
Rv3671c protease: inhibits the M. tuberculosis serine protease Rv3671c; P9WHR9; inhibition, % at 5.96 µM; 0.048% of 320,000 active; AID 2606; in the data active = inhibition above about 38%;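 also: extracellular domain of Rv3671c used as enzyme; 0% = enzyme with DMSO and 100% = no enzyme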
MazEF act: MazEF (E. coli) toxin RNase activation; 0.32% of 350,000 active; FAM/BHQ RNA-DNA oligo cleavage fluorescence, 5 h; P0AE70; AID 504720; activation, % at 20 µM; in the data active = activation above about 50%
TcdB GH inh: blocks C. difficile toxin B glycohydrolase activity | inhibition, % at 9.99 µM | 0.24% of 350,000 active | TcdB glycohydrolase enzymatic assay, plate reader | P18177; in the data active = inhibition above about 10%
GFP chromo cs: counter-screen: blocks GFP chromophore formation | 83% of 2,100 active | AID 434968 | cell-free GFP chromophore formation, fluorescence | shares compounds with RecA intein inh | EC50, µM
Active calls of the source: *; ? = inconclusive; . = no result shown. Unless noted, no rule for the calls is given here.

SMILES | RecA intein inh | Mtb bLac sens | Mtb UGM inh | Rv3671c protease | MazEF act | TcdB GH inh | GFP chromo cs
Cc1ccc(NC2=C(NC(=O)c3ccccc3)C(=O)c3ccccc3C2=O)cc1Cl | 70* | 88 | -1 | -69 | 5 | . | 6.4*
O=C(Nc1ccccc1F)N[C@@H]1CC[C@H](CCNC(=O)C2CCCCC2)O[C@@H]1CO | . | . | . | . | . | 1 | .
O=C(NCc1ccccc1)c1cccc(COc2cc(Cl)ccc2Cl)c1 | 0 | -1 | -1 | 0 | -3 | 2 | .
O=C(CSc1nc2ccccc2nc1SCC(=O)N1CCOCC1)N1CCOCC1 | 32* | -20 | -1 | 4 | 2 | . | >38
O=[N+]([O-])/C(C(=C(Cl)Cl)N1CCN(Cc2ccccc2)CC1)=C1\NCCN1Cc1ccc(Cl)nc1 | 13 | -4 | 3 | 11 | 15 | 0 | .
CC(=O)Nn1cc2c(c1-c1ccccc1)c(=O)n(C)c(=O)n2C | 1 | 1 | -2 | 3 | 1 | . | .
C[C@H](CO)N1C[C@H](C)[C@H](CN(C)CC2CC2)Oc2ccc(NC(=O)CCN3CCOCC3)cc2CC1=O | . | . | . | . | . | 0 | .
O=S(=O)(Cc1ccccc1)NCC[C@@H]1CC[C@H](NS(=O)(=O)c2ccc(F)cc2)[C@@H](CO)O1 | . | . | . | . | . | 0 | .
Oc1ccc(O)c(Cc2nc3ccccc3s2)c1 | 31* | -2 | 2 | -5 | 2 | -20 | >38
CC(C)NC(=O)c1sc2nc(-c3cccs3)cc(-c3cccs3)c2c1N | -16 | 6 | 1 | -73 | -17 | . | .
CCOC(=O)C1=C(c2ccccc2)OC(N)=C(C#N)C1c1cccnc1 (configuration not stated) | -1 | -6 | 0 | 11 | 3 | 0 | .
O=c1cc(-c2ccc(Br)cc2)[nH][nH]1 | 97* | 4 | -1 | -84 | 4 | 2 | 3.7*
CN1C(=O)c2cc(NC(=O)C3CCCCC3)ccc2OC[C@H]2O[C@@H](CC(=O)NCC3CCCCC3)CC[C@@H]21 | . | . | . | . | . | 0 | .
COc1ccc(OC)c(C2C(C#N)=C(N)Oc3c2c(C)nn3-c2ccc(C)cc2)c1 (configuration not stated) | 44* | 47 | 0 | 11 | -8 | . | 29*
Nc1nc(-c2ccco2)nn1C(=O)c1ccc(Cl)cc1 | 34* | 2 | 1 | 1 | -35 | . | >38
COC(=O)c1ccccc1-c1ccc(C(c2c(C)[nH][nH]c2=O)c2c(C)[nH][nH]c2=O)o1 | 95* | -3 | 4 | -204 | -3 | -6 | 0.45*
C[C@H]1CN([C@@H](C)CO)C(=O)c2cc(NC(=O)C3CC3)ccc2O[C@@H]1CN(C)S(C)(=O)=O | . | . | . | . | . | -6 | .
Cc1ccc(SCc2[nH]nc3c2C(c2ccco2)C(C#N)=C(N)O3)cc1 (configuration not stated) | 73* | 5 | 1 | 0 | -4 | . | 25*
Cc1onc(-c2ccccc2)c1C(=O)Nc1ncc([N+](=O)[O-])s1 | -1 | -4 | 1 | 3 | 12 | -1 | .
O=C(C[C@@H]1CC[C@@H](NC(=O)Nc2cc(F)ccc2F)[C@@H](CO)O1)NCCCN1CCOCC1 | . | . | . | . | . | -3 | .
COc1ccc(-c2[nH]nc3c2C(c2ccoc2)C(C#N)=C(N)O3)cc1 (configuration not stated) | 87* | -14 | 0 | -13 | 0 | . | 4.7*
CCOC(=O)C1=C(C)N=c2s/c(=C\c3ccc(O)c([N+](=O)[O-])c3)c(=O)n2C1c1ccccc1OC (configuration not stated) | -2 | 1 | -2 | 17 | -7 | 0 | .
O=C(C[C@H]1C[C@@H]2c3cc(NC(=O)C4CCC4)ccc3O[C@@H]2[C@@H](CO)O1)NCC(F)(F)F | . | . | . | . | . | -2 | .
Cc1ccc2c(c1)c1c3n2CCN(C(=O)CCl)C3CCC1 (configuration not stated) | 73* | 100 | 0 | 5 | 4 | 0 | 7.3*
O=c1[nH]c(SCc2nc3c(cnn3-c3ccccc3)c(=O)[nH]2)nc2ccccc12 | . | . | . | . | 50* | . | .
SMILES | RecA intein inh | Mtb bLac sens | Mtb UGM inh | Rv3671c protease | MazEF act | TcdB GH inh | GFP chromo cs
O=C(CCl)N=c1sccn1Cc1ccccc1Cl | 19 | 99 | 2 | 12 | 6 | 1 | .
COc1ccc(Cc2c3cc(OC)c(OC)cc3cc[n+]2C)cc1OC | 2 | -3 | 7 | -16 | -4 | . | .
CC(NC(=O)Cn1ncc(Cl)c(Cl)c1=O)C12CC3CC(CC(C3)C1)C2 (configuration not stated) | 49* | -10 | -1 | 0 | 0 | . | ?
O=C(Cc1ccccc1)NC1(O)C(=O)c2ccccc2C1=O | 66* | 1 | 0 | -97 | 6 | 0 | 11*
CN1CCN(C(c2ccc(Br)cc2)c2cc(Cl)c3cccnc3c2O)CC1 (configuration not stated) | 74* | 14 | 1 | 5 | -46 | -7 | 9.8*
Cc1[nH]nc2c1C1(CCN(Cc3ccccc3)CC1)C(C#N)=C(N)O2 | 85* | -8 | 3 | -2 | 18 | . | 14*
O=C(NC1CCCCC1)C(c1cccnc1)N(C(=O)CCl)c1ccc(F)cc1 (configuration not stated) | 73* | 59 | -1 | -11 | 9 | 1 | 11*
NNc1n[nH]c(=S)n1N | 78* | -1 | -1 | -13 | -1 | 0 | >38
Cn1c(=O)c([N+](=O)[O-])c(-n2cnc3ccccc32)c2ccccc21 | 63* | -10 | 0 | 0 | 9 | 0 | 22*
COc1ccc(Nc2nc(-c3ccccc3O)nc3ccccc23)cc1 | 2 | 3 | -3 | -30 | 8 | 0 | .
O=[N+]([O-])c1c(Nc2ccccc2)ccc2nonc12 | 1 | -5 | 0 | -6 | 3 | . | .
N#CC(C#N)=NNc1ccc(S(=O)(=O)N2CCCCC2)cc1 | 58* | -3 | 1 | -10 | 0 | -2 | 19*
O=C(CCl)N1N=C(c2cccs2)CC1c1ccco1 (configuration not stated) | 63* | 100 | 0 | 7 | -12 | 1 | 31*
C=CCSC(=C(C#N)C#N)c1cc2c([nH]1)CCCC2 | 70* | 23 | -2 | 0 | 10 | . | 17*
Cc1ccc(Oc2coc3cc(OC(=O)c4cccs4)ccc3c2=O)cc1 | 12 | 15 | 1 | -11 | -30 | . | .
O=C(C[C@H]1CC[C@H]2[C@@H](COC[C@@H](O)CN2C(=O)c2ccc(F)cc2)O1)N1CCOCC1 | . | . | . | . | . | 0 | .
CC1=NN(c2ccccc2)C(=O)/C1=C/c1cccs1 | 85* | -10 | 1 | -177 | 8 | . | 6*
O=C1/C(=C\c2cccc(O)c2O)SC(=S)N1Cc1ccccc1 | 36* | -1 | 1 | -10 | 8 | 1 | 39*
C[C@@H]1CCCCO[C@@H](CN(C)Cc2ccncc2)[C@H](C)CN([C@H](C)CO)C(=O)c2cc(NC(=O)Nc3cccc4ccccc34)ccc2O1 | . | . | . | . | . | -2 | .
CCCNC(=O)[C@@H]1[C@@H](CO)[C@@H]2Cn3c(ccc(-c4ccccc4)c3=O)[C@H]1N2Cc1ccccc1F | . | . | . | . | . | 0 | .

Compound activity from PubChem BioAssay.
